Assay [1] in a line: ATG_ERE_CIS: Attagene CIS-FACTORIAL HepG2 Assay for Estrogen Response Element (ERE) (AID 2282940). Conditions: HepG2 ERE cis-reporter, Attagene RNA transcript; actives raise or lower the signal. In short, it runs like this: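 Transient MRTU transfection of human HepG2; cis-element promoters; 24 h dosing; total RNA → RT (oligo dT) → PCR → 6-FAM primer extension → HpaI digest → CE fluorescence. Bidirectional fit, DMSO baseline.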

A short description of assay [2]: ATG_Ets_CIS: Attagene CIS-FACTORIAL HepG2 Assay for human Erythroblast Transformation Specific (ETS) (AID 2282941). Conditions: HepG2 ETS cis-reporter transcription, actives raise or lower the signal. In short, it runs like this:
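Human HepG2 hepatoma cells were transiently transfected with promoter-driven reporter constructs and treated for 24 hours. Reporter transcripts were quantified by RT-PCR with fluorescent primer extension; bidirectional curve fitting used DMSO as reference.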

The target of assay [3] is Hepatocyte nuclear factor 3-beta (Homo sapiens) (UniProt Q9Y261). The assay is described as follows: ATG_FoxA2_CIS: Attagene CIS-FACTORIAL HepG2 Assay for human Forkhead box A2 (FOXA2) (AID 2282942). Conditions: HepG2 cis-reporter transcription factor activity, 24 h; actives raise or lower the signal. In short, it runs like this:
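Measured: reporter mRNA induction or loss in HepG2 transiently carrying multiple cis-regulated reporter units, 24 h after dosing. Quantified by RT-PCR plus capillary electrophoresis, normalised to DMSO.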

The nature of assay [4]: ATG_FoxO_CIS: Attagene CIS-FACTORIAL HepG2 Assay for human Forkhead box O (FoxO) (AID 2282943). Conditions: HepG2 Attagene cis-reporter, FoxO element, mRNA; actives raise or lower the signal. A digest of the protocol:
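HepG2 cells transiently transfected with cis-promoter-driven multiple reporter transcription units; 24 h after chemical dosing, reporter mRNA quantified by RT-PCR, fluorescent primer extension, HpaI digestion and capillary electrophoresis. Bidirectional fitting versus DMSO baseline.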

Assay [5] can be described thus: ATG_GATA_CIS: Attagene CIS-FACTORIAL HepG2 Assay for human GATA Binding Protein (AID 2282944). Conditions: HepG2 GATA cis-element reporter, Attagene multiplex mRNA; actives raise or lower the signal. In short, it runs like this: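 Transient MRTU transfection, HepG2, 24 h compound exposure. Total RNA → oligo(dT) RT → PCR → 6-FAM primer extension → HpaI cut → CE. Bidirectional fit vs DMSO.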

Assay [6] is described as follows: ATG_GLI_CIS: Attagene CIS-FACTORIAL HepG2 Assay for human Zinc Finger Protein GLI1 (AID 2282945). To be noted: HepG2, Attagene cis-factorial reporter mRNA, GLI element; actives raise or lower the signal. A digest of the protocol: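 HepG2 cells transiently transfected with cis-promoter multiplexed reporter units report endogenous transcription factor activity. After 24 h chemical exposure, reporter mRNA was quantified by RT-PCR, 6-FAM labelling, HpaI digestion and capillary electrophoresis, with bidirectional fitting against DMSO.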

Assay [7] concerns the target Bile acid receptor (Homo sapiens) (UniProt Q96RI1). The assay is described as follows: ATG_IR1_CIS: Attagene CIS-FACTORIAL HepG2 Assay for human Nuclear Receptor Subfamily 1 Group H Member 4 (NR1H4), IR1 submotif (AID 2282946). To be noted: IR1 reporter transcription, actives raise or lower the signal. A digest of the protocol:
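Transient MRTU transfection, HepG2; 24 h dosing; RNA → RT-PCR → 6-FAM primer extension → HpaI digest → capillary electrophoresis fluorescence. Gain/loss of signal fitted relative to DMSO.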

A short description of assay [8]: ATG_ISRE_CIS: Attagene CIS-FACTORIAL HepG2 Assay for human Interferon Regulatory Factor 1 (IRF1) binding to an Interferon-Stimulated Response Element (ISRE) (AID 2282948). Conditions: HepG2 ISRE cis-reporter (Attagene), mRNA transcription readout; actives raise or lower the signal. A digest of the protocol:
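Cell-based cis-reporter assay; HepG2; 24 h exposure; reporter mRNA by RT-PCR plus capillary electrophoresis fluorescence; activity in either direction scored relative to DMSO.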

Assay [9] in a line: ATG_M_32_CIS: Attagene CIS-FACTORIAL HepG2 Assay for M32 Transcription Factor (Internal Marker) (AID 2282949).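 Further: background control marker of the multiplexed CIS panel rather than a real target.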 Conditions: HepG2 Attagene cis-factorial M32 reporter, mRNA; actives raise or lower the signal. In short, it runs like this: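 HepG2 cells transiently transfected with multiplexed cis-regulated reporter units, dosed 24 h. Reporter mRNA quantified by RT-PCR, 6-FAM labelling, HpaI digestion and capillary electrophoresis; bidirectional fit vs DMSO.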

Assay [10] can be described thus: ATG_GRE_CIS: Attagene CIS-FACTORIAL HepG2 Assay for human Glucocorticoid Response Elements (GRE) (AID 2282947). Conditions: HepG2 GRE cis-reporter, Attagene multiplex mRNA; actives raise or lower the signal. In short, it runs like this:
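Following 24 h chemical exposure of transiently transfected HepG2 cells, total RNA was reverse-transcribed and reporter cDNA amplified, fluorescently labelled and sized by capillary electrophoresis. Signal gain or loss was fitted relative to DMSO vehicle.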

Activity calls are given as the source filed them. How the source made its calls: active means hit-call score of the fitted dose curve at least 0.9, where 1 is the maximum; inactive means score below 0.9.

Bile acid receptor (Homo sapiens), sequence (Q96RI1 whole entry, looked up): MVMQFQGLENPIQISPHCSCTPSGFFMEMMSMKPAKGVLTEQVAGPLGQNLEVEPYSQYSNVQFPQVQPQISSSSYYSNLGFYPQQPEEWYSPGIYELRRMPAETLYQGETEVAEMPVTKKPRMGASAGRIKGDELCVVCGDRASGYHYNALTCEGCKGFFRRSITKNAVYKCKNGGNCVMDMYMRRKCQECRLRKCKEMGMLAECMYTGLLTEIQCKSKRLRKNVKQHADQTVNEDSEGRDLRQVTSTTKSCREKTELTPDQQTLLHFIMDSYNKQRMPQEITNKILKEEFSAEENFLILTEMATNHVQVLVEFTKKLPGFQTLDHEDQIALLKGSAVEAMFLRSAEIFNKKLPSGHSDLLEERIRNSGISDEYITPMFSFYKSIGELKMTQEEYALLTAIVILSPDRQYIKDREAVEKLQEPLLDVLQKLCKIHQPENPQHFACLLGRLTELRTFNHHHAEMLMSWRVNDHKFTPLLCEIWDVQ
Hepatocyte nuclear factor 3-beta (Homo sapiens), sequence (Q9Y261 whole entry, looked up): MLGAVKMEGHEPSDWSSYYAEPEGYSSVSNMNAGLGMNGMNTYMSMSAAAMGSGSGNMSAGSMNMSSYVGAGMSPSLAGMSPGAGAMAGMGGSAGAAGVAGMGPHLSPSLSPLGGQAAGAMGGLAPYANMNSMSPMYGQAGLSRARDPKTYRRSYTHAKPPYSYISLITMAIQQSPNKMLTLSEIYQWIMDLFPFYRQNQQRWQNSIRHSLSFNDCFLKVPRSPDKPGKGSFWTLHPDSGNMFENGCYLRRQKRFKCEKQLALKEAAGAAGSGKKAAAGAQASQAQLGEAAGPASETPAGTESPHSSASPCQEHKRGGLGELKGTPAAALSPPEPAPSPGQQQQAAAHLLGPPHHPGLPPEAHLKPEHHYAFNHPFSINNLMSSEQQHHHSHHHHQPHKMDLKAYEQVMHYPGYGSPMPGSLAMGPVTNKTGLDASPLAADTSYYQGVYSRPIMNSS

With `OCc1ccco1`, the call in assay [1], in assay [2], in assay [3], in assay [4], in assay [5] and in assay [6] was inactive. Further, the compound was classed as inactive in assay [7], in [8] and in [9].

In the case of `CCC(C)c1cccc(C(C)CC)c1O` (configuration not stated), the compound was called inactive in [1], in [2], in [3], in [4], in [5] and in assay [6]. Also, the call in [7], in assay [8] and in assay [9] was inactive.

Regarding `COP(=S)(OC)Oc1c(Cl)cc(C)cc1Cl`, the AC50 (usually the concentration giving half of the maximal activity seen) in assay [1] was 9.77 µM (active). Further, the compound was called inactive in assay [2], in assay [3], in assay [4], in assay [5], in assay [6] and in assay [10]. The call in assay [8] and in assay [9] was inactive.

Regarding `CNC(=O)O/N=C/C(C)(C)S(C)=O` (configuration not stated), the AC50 in [1] was 84.1 µM (active). Besides, the compound was called inactive in assay [2], in assay [3], in assay [4], in assay [5], in [6] and in [7]. Besides, the call in assay [8] and in [9] was inactive.

Regarding `CCCCCCCCC(=O)NCc1ccc(O)c(OC)c1`, the compound was called inactive in [1], in assay [2], in assay [3], in [4], in [5] and in assay [6]. For the same compound, the outcome in assay [10], in assay [8] and in assay [9] was inactive.

Regarding `Nc1ccc(N=Nc2ccc(-c3ccc(N=Nc4c(S(=O)(=O)O)cc5cc(S(=O)(=O)O)c(N=Nc6ccccc6)c(O)c5c4N)cc3)cc2)c(N)c1`, the AC50 in assay [1] was 24.8 µM (active). For the same compound, the compound was called inactive in [2], in assay [3], in [4], in assay [5], in assay [6] and in [10]. Moreover, the result in assay [8] and in [9] was inactive.

On to `COc1ccccc1OC`, for which the compound was called inactive in assay [1], in [2], in [3], in [4], in assay [5] and in [6]. Also, the outcome in assay [10], in assay [8] and in [9] was inactive.

For `Oc1c(I)cc(I)cc1I`, the call in assay [1], in [2], in assay [3], in assay [5], in assay [7] and in assay [9] was inactive. Moreover, the results for the AC50 in assay [4], in assay [6] and in [8] were 100 µM (active), 149 µM (active) and 100 µM (active), respectively.

Take `Cn1sc(Cl)cc1=O`: the compound was classed as inactive in [1], in assay [2], in assay [3], in assay [4], in assay [5] and in [6]. Moreover, the result in [7], in assay [8] and in assay [9] was inactive.

For the compound `CCC(=O)c1ccccc1`, the outcome in assay [1], in assay [2], in assay [3], in assay [4], in assay [5] and in assay [6] was inactive. The result in assay [7], in [8] and in [9] was inactive.

Consider `CC(=O)C=C(C)C`, for which the compound was called inactive in [1], in [2], in assay [3], in [4], in assay [5] and in assay [6]. The outcome in assay [10], in [8] and in [9] was inactive.

As for `CC1(C)CCC(Cc2ccc(Cl)cc2)C1(O)Cn1cncn1` (configuration not stated), the AC50 in assay [1] was 7.52 µM (active). Moreover, the call in assay [2], in assay [3], in [4], in [5], in assay [6] and in assay [7] was inactive. In addition, the compound was classed as inactive in assay [8] and in assay [9].

For the compound `CN(C)P(=O)(N(C)C)N(C)C`, the call in [1], in assay [2], in assay [3], in assay [4], in [5] and in [6] was inactive. In addition, the compound was classed as inactive in assay [7], in assay [8] and in assay [9].

On to `O=C/C=C/c1ccccc1`, for which the AC50 in assay [1] is 35 µM (active). The compound was classed as inactive in assay [2], in assay [3], in assay [4], in assay [5], in [6] and in assay [10]. For the same compound, the compound was called inactive in [8] and in assay [9].

For the compound `CCOC(=O)Nc1cccc(OC(=O)Nc2ccccc2)c1`, the call in [1], in assay [2], in [3], in assay [4], in [5] and in assay [6] was inactive. Moreover, the compound was called inactive in assay [10], in [8] and in assay [9].

With `O=C(CCl)CCl`, the result in assay [1], in assay [3], in assay [5] and in assay [6] was inactive. For the same compound, the AC50 was 39.1 µM (active) in assay [2], 46.3 µM (active) in assay [4], 33.4 µM (active) in assay [8] and 54.6 µM (active) in assay [9].

Turning to `NC(=O)O`, the outcome in assay [1], in assay [2], in [3], in assay [4], in assay [5] and in assay [6] was inactive. In addition, the result in assay [8] and in assay [9] was inactive.

For `Nc1cccc2ccccc12`, the result in [1], in [2], in [3], in [4], in assay [5] and in assay [6] was inactive. The compound was classed as inactive in assay [8] and in [9].

As for `CC(C)(c1ccc(OCC2CO2)cc1)c1ccc(OCC2CO2)cc1` (configuration not stated), the result in assay [1], in assay [2], in [3], in [4], in assay [5] and in assay [6] was inactive. Moreover, in assay [9], the call was inactive. Also, the AC50 in assay [8] was 58 µM (active).

Values taken from PubChem BioAssay (EPA / NIEHS).
